Among the data in PubChem BioAssay (NCI) are growth inhibition values, retold here.

Experiment [1] in a line: NCI Yeast Anticancer Drug Screen. Data for the rad50 strain (AID 155).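 Also: 0% = growth of vehicle-only cultures of the same strain.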 To be noted: S. cerevisiae rad50 strain growth inhibition, hits give high values. The gist of the method: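 Yeast carrying a defined DNA repair defect were exposed to test compounds, and growth was compared with vehicle-treated controls to give percent inhibition.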
A short description of experiment [2]: NCI Yeast Anticancer Drug Screen. Data for the mec2-1 strain (AID 157). To be noted: S. cerevisiae mec2-1 strain, hits give high values. An outline of the steps:
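Readout is yeast growth inhibition, normalised to vehicle-treated controls, in the mec2-1 strain exposed to compound.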

Experiment [3] is described as follows: NCI Yeast Anticancer Drug Screen. Data for the sgs1 mgt1 strain (AID 161).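 Also: 0% = growth of cultures given vehicle only.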 As to conditions: S. cerevisiae sgs1 mgt1 strain, hits give high values. The gist of the method:
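Growth of a repair-deficient yeast mutant was monitored after compound treatment and expressed as inhibition relative to vehicle-treated cultures.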

Experiment [4] can be described thus: NCI Yeast Anticancer Drug Screen. Data for the cln2 rad14 strain (AID 165).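 Also: 0% = growth equal to vehicle treated cultures.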 To be noted: S. cerevisiae cln2 rad14 strain, hits give high values. An outline of the steps:
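Relative to vehicle controls, growth inhibition of compound-treated cln2 rad14 yeast was recorded.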

The nature of experiment [5]: NCI Yeast Anticancer Drug Screen. Data for the bub3 strain (AID 167). To be noted: S. cerevisiae bub3 mutant strain, hits give high values. The gist of the method:
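Compounds were applied to a genetically altered yeast strain carrying a cell-cycle control defect. Growth inhibition was scored against vehicle-treated controls.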

A short description of experiment [6]: NCI Yeast Anticancer Drug Screen. Data for the mlh1 rad18 strain (AID 175). To be noted: S. cerevisiae mlh1 rad18 strain growth inhibition, hits give high values. The gist of the method: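 Test agents were incubated with a yeast strain of defined genotype (DNA damage repair defect). Inhibition of growth was derived by comparison with vehicle-exposed cultures.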

Setting [7] is: at 5.0 µM (retest, dose inferred, filed as 0.5).
Where [8] appears, read: at 50.0 µM (retest, dose inferred, filed as 5.0).

About 79,000 compounds went through this panel and 15% of them were active in at least one assay; those are over-represented in the sample as a whole. Unmarked numbers belong to inactive results. Activity calls are given as the source filed them. Rule as the data show it: active = growth inhibition above about 70%; inactive = the rest.

As to `CC(C)(C)CC(C)(C)c1ccc(OCCOCCSC(=N)N)cc1`, the growth inhibition in experiment [1] (setting [7]) was 5%; in experiment [1] (setting [8]), 99% (active); in experiment [1] (at 50.0 µM), 46.4%; in experiment [2] (setting [7]), -3%; in experiment [2] (setting [8]), 100% (active); in experiment [2] (at 50.0 µM) it was 47%. For the same compound, the growth inhibition in experiment [3] (setting [7]) is 23%; in experiment [3] (setting [8]) it was 99% (active); in experiment [3] (at 50.0 µM) it was 40.1%; in experiment [4] (setting [7]), 13%; in experiment [4] (setting [8]), 99% (active); in experiment [4] (at 50.0 µM) it was 99.2% (active). For the same compound, the growth inhibition in experiment [5] (setting [7]) was 5%; in experiment [5] (setting [8]), 99% (active); in experiment [5] (at 50.0 µM), 99.5% (active); in experiment [6] (setting [7]), 24%; in experiment [6] (setting [8]), 98% (active); in experiment [6] (at 50.0 µM), 97.6% (active).

With `OCCOSCCO`, the growth inhibition in experiment [1] (setting [7]) is 5%; in experiment [1] (setting [8]), -4%; in experiment [1] (at 50.0 µM), -0.05%; in experiment [2] (setting [7]), 2%; in experiment [2] (setting [8]), -4%; in experiment [2] (at 50.0 µM), -14.1%. Besides, the growth inhibition is -8% in experiment [3] (setting [7]); -2% in experiment [3] (setting [8]); 10.2% in experiment [3] (at 50.0 µM); 6% in experiment [4] (setting [7]); 2% in experiment [4] (setting [8]); 15.8% in experiment [4] (at 50.0 µM). In addition, the growth inhibition is 4% in experiment [6] (setting [7]), -4% in experiment [6] (setting [8]) and -14.1% in experiment [6] (at 50.0 µM).

For the compound `C/C(=N\NC(=S)N1CC2CCC(CC2)C1)c1ccccn1`, the growth inhibition is 33% in experiment [1] (setting [7]); 65% in experiment [1] (setting [8]); 86.7% (active) in experiment [1] (at 50.0 µM); 13% in experiment [2] (setting [7]); 73% (active) in experiment [2] (setting [8]); 89.7% (active) in experiment [2] (at 50.0 µM). The growth inhibition in experiment [3] (setting [7]) is 26%; in experiment [3] (setting [8]), 76% (active); in experiment [3] (at 50.0 µM), 88.8% (active); in experiment [4] (setting [7]), 23%; in experiment [4] (setting [8]), 81% (active); in experiment [4] (at 50.0 µM), 79.1% (active). Further, the growth inhibition in experiment [5] (setting [7]) was 21%; in experiment [5] (setting [8]) it was 80% (active); in experiment [5] (at 50.0 µM), 88.7% (active); in experiment [6] (setting [7]), 25%; in experiment [6] (setting [8]) it was 68%; in experiment [6] (at 50.0 µM), 92.3% (active).

For the compound `C=C1C(=O)C2=CC1CCC(=O)C1(C)CCC(OC(C)=O)C(C)(C)C1CC2O` (stereo not drawn), the growth inhibition in experiment [1] (setting [7]) was 16%; in experiment [1] (setting [8]) it was 52%; in experiment [1] (at 50.0 µM), 82.1% (active); in experiment [2] (setting [7]), 10%; in experiment [2] (setting [8]), 70% (active); in experiment [2] (at 50.0 µM), 82.8% (active). For the same compound, the growth inhibition in experiment [3] (setting [7]) was 12%; in experiment [3] (setting [8]), 46%; in experiment [3] (at 50.0 µM), 78.7% (active); in experiment [4] (setting [7]), 16%; in experiment [4] (setting [8]) it was 40%; in experiment [4] (at 50.0 µM), 65%. Also, the growth inhibition in experiment [5] (setting [7]) was 15%; in experiment [5] (setting [8]), 83% (active); in experiment [5] (at 50.0 µM) it was 87% (active); in experiment [6] (setting [7]), 15%; in experiment [6] (setting [8]), 65%; in experiment [6] (at 50.0 µM) it was 73.7% (active).

`COC(=O)Nc1nc2ccc(C3(c4ccc(F)cc4)OCCO3)cc2[nH]1`: the growth inhibition is 25% in experiment [1] (setting [7]); 51% in experiment [1] (setting [8]); -6.5% in experiment [1] (at 50.0 µM); 9% in experiment [2] (setting [7]); 67% in experiment [2] (setting [8]); 35% in experiment [2] (at 50.0 µM). The growth inhibition in experiment [3] (setting [7]) is 20%; in experiment [3] (setting [8]) it was 55%; in experiment [3] (at 50.0 µM) it was 79% (active); in experiment [4] (setting [7]), 11%; in experiment [4] (setting [8]), 36%; in experiment [4] (at 50.0 µM) it was 56.2%. In addition, the growth inhibition in experiment [6] (setting [7]) was 18%; in experiment [6] (setting [8]), 76% (active); in experiment [6] (at 50.0 µM) it was 80% (active).

For `CCc1cccc(CC)c1N1C(=O)C=CC1=O`, the growth inhibition in experiment [1] (setting [7]) was 45%; in experiment [1] (setting [8]), 78% (active); in experiment [1] (at 50.0 µM) it was 92.7% (active); in experiment [2] (setting [7]) it was 45%; in experiment [2] (setting [8]), 89% (active); in experiment [2] (at 50.0 µM), 94.2% (active). The growth inhibition in experiment [3] (setting [7]) is 99% (active); in experiment [3] (setting [8]), 100% (active); in experiment [3] (at 50.0 µM), 94% (active); in experiment [5] (setting [7]) it was 100% (active); in experiment [5] (setting [8]) it was 100% (active); in experiment [5] (at 50.0 µM), 92.6% (active). In addition, the growth inhibition was 38% in experiment [6] (setting [7]), 87% (active) in experiment [6] (setting [8]) and 93.3% (active) in experiment [6] (at 50.0 µM).

Regarding `COc1ccc2nc3c4c(nccc4c2c1)-c1ncccc1C3=O`, the growth inhibition in experiment [1] (setting [7]) is 93% (active); in experiment [1] (setting [8]), 97% (active); in experiment [1] (at 50.0 µM) it was 89.2% (active); in experiment [2] (setting [7]) it was 31%; in experiment [2] (setting [8]) it was 98% (active); in experiment [2] (at 50.0 µM) it was 87.5% (active). In addition, the growth inhibition in experiment [3] (setting [7]) was 43%; in experiment [3] (setting [8]) it was 97% (active); in experiment [3] (at 50.0 µM), 90.8% (active); in experiment [4] (setting [7]), 61%; in experiment [4] (setting [8]) it was 97% (active); in experiment [4] (at 50.0 µM), 90.6% (active). Further, the growth inhibition is 58% in experiment [5] (setting [7]); 96% (active) in experiment [5] (setting [8]); 89.5% (active) in experiment [5] (at 50.0 µM); 93% (active) in experiment [6] (setting [7]); 97% (active) in experiment [6] (setting [8]); -43% in experiment [6] (at 50.0 µM).

In the case of `CC1(O)CCCCCC1`, the growth inhibition in experiment [1] (setting [7]) was -13%; in experiment [1] (setting [8]) it was 74% (active); in experiment [1] (at 50.0 µM), 85% (active); in experiment [2] (setting [7]), -29%; in experiment [2] (setting [8]), 58%; in experiment [2] (at 50.0 µM), 69.7%. In addition, the growth inhibition in experiment [3] (setting [7]) was -7%; in experiment [3] (setting [8]) it was 54%; in experiment [3] (at 50.0 µM), 88.2% (active); in experiment [4] (setting [7]) it was 28%; in experiment [4] (setting [8]), 68%; in experiment [4] (at 50.0 µM), 77.7% (active). For the same compound, the growth inhibition in experiment [5] (setting [7]) is 3%; in experiment [5] (setting [8]) it was 74% (active); in experiment [5] (at 50.0 µM) it was 84.2% (active); in experiment [6] (setting [7]), 16%; in experiment [6] (setting [8]), 91% (active); in experiment [6] (at 50.0 µM), 71.1% (active).

With `CC1=CC[C@@H]2[C@@H](CC[C@@]2(C)O)C(C)(C)[C@H]1CC[C@@H]1[C@@]2(C)CCC(=O)C(C)(C)O[C@@H]2CC[C@]1(C)O`, the growth inhibition in experiment [1] (setting [7]) is 20%; in experiment [1] (setting [8]), 57%; in experiment [1] (at 50.0 µM) it was 74.8% (active); in experiment [2] (setting [7]), 13%; in experiment [2] (setting [8]) it was 37%; in experiment [2] (at 50.0 µM), 62.9%. Besides, the growth inhibition is -1% in experiment [3] (setting [7]); 78% (active) in experiment [3] (setting [8]); 72.2% (active) in experiment [3] (at 50.0 µM); 16% in experiment [4] (setting [7]); 70% (active) in experiment [4] (setting [8]); 55.2% in experiment [4] (at 50.0 µM). Further, the growth inhibition in experiment [5] (setting [7]) is 10%; in experiment [5] (setting [8]) it was 73% (active); in experiment [5] (at 50.0 µM), 62.1%; in experiment [6] (setting [7]) it was 25%; in experiment [6] (setting [8]), 62%; in experiment [6] (at 50.0 µM) it was 22.9%.

Regarding `COc1ccc2nc3cc(Cl)ccc3c(NCCCCCN3CCCCC3)c2c1`, the growth inhibition in experiment [1] (setting [7]) was -3%; in experiment [1] (setting [8]), 70% (active); in experiment [1] (at 50.0 µM) it was 77.6% (active); in experiment [2] (setting [7]), -3%; in experiment [2] (setting [8]), 31%; in experiment [2] (at 50.0 µM), 39%. Moreover, the growth inhibition was -7% in experiment [3] (setting [7]); 26% in experiment [3] (setting [8]); 47.1% in experiment [3] (at 50.0 µM); 1% in experiment [4] (setting [7]); 45% in experiment [4] (setting [8]); 63% in experiment [4] (at 50.0 µM). The growth inhibition in experiment [6] (setting [7]) is 0%; in experiment [6] (setting [8]), 47%; in experiment [6] (at 50.0 µM) it was 59.9%.
